What follows are molecules tested on IKBKE.

SMILES | Kinases covered
COc1cc(/C=N/Nc2ncnc3[nH]ncc23)ccc1O [GW578748X] | IKBKE
Cl.O=C1Nc2ccc(-c3cccnc3)cc2C1=Cc1cc(Br)c(O)c(Br)c1 [GW429374A] | IKBKE
Cc1cc(O)cc(C)c1/C=C/c1cncc(C(N)=O)c1 [GW435821X] | IKBKE

Each molecule was assayed on INSR.

SMILES | Kinases covered
CN(C)C/C=C/C(=O)Nc1ccc(C(=O)Nc2cccc(Nc3ncc(Cl)c(-c4c[nH]c5ccccc45)n3)c2)cc1 [THZ1] | INSR
COc1cc(N2CCN(C(C)C)CC2)ccc1Nc1nc(Nc2ccc(F)cc2C(=O)NC[C@@H](O)CO)c2cc[nH]c2n1 [GSK1392956A] | INSR
CCc1cc(Nc2nccc(-c3c(-c4ccc(OC)c(C(=O)Nc5c(F)cccc5F)c4)nc4ccccn34)n2)c(OC)cc1N1CCC(N2CCN(S(C)(=O)=O)CC2)CC1 [GSK1904529] | INSR
COc1cc(C)c(N(C)C(=O)CN(C)C)cc1Nc1nc(Nc2cccc(F)c2C(N)=O)c2cc[nH]c2n1 [GSK2219385] | INSR

Reference: publication PMC7826789 (International Journal of Molecular Sciences, 2021)
